Compounds with a hit are over-represented: about 3.4% of the library has one in this group of screens.
HSF1 inh – HSF1 inhibition. NIH3T3-HGL HSE-luciferase, MG132-induced, luminescence 8 h; active compounds read low. activity change, negative = inhibition, % at 7.5 µM (by protocol). hit rate 0.77% among 300,000. AID 2098;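 active = more than half of replicate wells show activity change below -50%, luminescence cut by over half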;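 note: luciferase reports HSF-1 transcriptional activity via heat shock element; 0% = median of DMSO wells and -100% = zero luminescence signal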
PG9 binder – binds the HIV-1 gp120 antibody PG9. hit rate 0.43% among 360,000. TR-FRET gp120-PG9 antibody binding. inhibition, % at 6.7 µM; in the data active = inhibition above about 8.5%
HSP90 inh – inhibitors of HSP90 luciferase refolding in rabbit reticulocyte lysate; luciferase refolding luminescence, 3 h; hit rate 0.91% among 290,000; inhibition, % at 5.6 µM;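 active = inhibition above the screen-wide mean plus 3 SD, computed separately per campaign, cut at about 16% in these data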;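 note: 0% = DMSO wells and 100% = 60 µM geldanamycin wells; inhibitors lower the luminescence because luciferase stays unfolded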
GAA850 FXN act – frataxin GAA850 promoter activation; activation, % at 6 µM; HEK293 lucGAA850 FXN promoter luciferase reporter, 24 h; percent of 10 µM SAHA response; hit rate 0.56% among 360,000;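 active = activation above the average of all compounds screened plus 3 SD, cutoff fixed separately per campaign, cut at about 7.5% in these data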;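 note: 0% = DMSO wells and 100% = 10 µM SAHA wells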
SMARCA2 act – SMARCA2 function activation, primary screen | MG213 cells, MMTV-luciferase reporter, dexamethasone, overnight | activation, % at 9.1 µM | hit rate 1% among 370,000 | AID 652017; in the data active = activation above about 7.8%;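 note: 0% = vehicle wells and 100% = reference activator wells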
AI-2 QS modul – modulators of Vibrio harveyi AI-2 quorum sensing system; Vibrio harveyi JMH597 AI-2 luminescence/OD600 ratio, 9 h; active compounds read low; strain lacks LuxN and CqsS sensors; 0 = neutral-control median; activity change, % at 7.5 µM; hit rate 0.4% among 300,000; AID 2094; in the data active = activity change below about -75%, passing the limit was not always enough;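 note: luminescence divided by OD600 gain over 9 h not by final OD600 alone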
SMARCA2 conf – SMARCA2 activation, confirmation screen | hit rate 30% among 3,500 | shares compounds with SMARCA2 act | MG213 cells, MMTV-luciferase with dexamethasone, luminescence, overnight; MG213 cells expressing E1A, Rb sequestered; DMSO wells 0%, reference activator 100% | activation, % at 9.1 µM;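 active = activation above its plate's cutoff, the mean activation of tested wells plus 3 SD, cut at about 7.9% in these data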
GAL4-VP16 Luc – GAL4-VP16 reporter activation counter-screen; shares compounds with SMARCA2 act; HEK293 GAL4-VP16 pG5luc reporter, luciferase luminescence; scaled: DMSO wells 0%, SAHA wells 100%; activation, % at 9.1 µM; hit rate 41% among 3,500; AID 686939;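 active = activation above the solvent-only control well mean plus 3 SD, averaged across control plates, cut at about 5.2% in these data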
* hit, by the source's call; ? = inconclusive; nt = not tested or not shown.

SMILES	HSF1 inh	PG9 binder	HSP90 inh	GAA850 FXN act	SMARCA2 act	AI-2 QS modul	SMARCA2 conf	GAL4-VP16 Luc
COc1ccc(Cn2nnnc2CN2CCc3ccccc32)cc1	11	-1	1	4	-2	29	nt	nt
COc1ccc(C(=O)N(C)[C@H]2C[C@H]3c4[nH]c5c(-c6ccccc6)cccc5c4CCN3C(=O)[C@H]2[C@H](C)O)cc1	nt	0	nt	nt	-2	nt	nt	nt
COC(=O)/C(C#N)=C1/C=Cc2ccccc2N1	9	-4	-1	4	8.9*	2	5	8.3*
COC(=O)CN1CCN(C(=O)c2csc3ccccc23)CC1	nt	nt	nt	nt	-4	nt	nt	nt
O=C(Nc1ccc2ccccc2c1)c1cccc(F)c1	39	-1	-1	0	9.4*	23	3	11*
CCN(CC)C(=O)CCc1nnc(Cc2cccc(C(F)(F)F)c2)o1	28	1	-1	5	16*	1	3	9.2*
Cc1c(C(=O)OCC(=O)N2CCC(C)CC2)oc2ccccc12	8	-1	nt	1	9.2*	19	-1	4
COC(=O)C1=C(C)N(Cc2ccccc2)C(=S)NC1c1cccc(OC)c1 (configuration not stated)	nt	-1	nt	nt	3	nt	nt	nt
CC1CCC2(CC1)CCN(CCCOC(=O)Nc1cccc(F)c1)C2=O (configuration not stated)	nt	nt	nt	nt	-4	nt	nt	nt
COc1ccc2nc(-c3ccco3)c(-c3ccco3)nc2c1	-1	-3	3	1	11*	33	-7	9.2*
Cc1ccccc1OCCn1nc(C(=O)O)c2ccccc2c1=O	-5	1	-1	2	-4	16	nt	nt
COc1ccc(C(c2nnnn2C(C)(C)C)N2CCN(c3nc4ccccc4s3)CC2)cc1 (configuration not stated)	-8	-1	6	0	9.2*	16	-1	1
CCN(CC)C(=O)Oc1ccc2c(=O)c(-c3ccccc3)coc2c1	21	0	-3	1	13*	16	8	11*
O=C(COc1ccc(CNC[C@H]2O[C@@H](n3ccc(=O)[nH]c3=O)[C@H](O)[C@@H]2O)cc1)Nc1ccccn1	nt	1	nt	nt	2	nt	nt	nt
CCOC(=O)c1ccc(N/C=C2/CCCC(C)C2=O)cc1 (configuration not stated)	12	1	12	3	6	28	nt	nt
COc1ccc(-c2cc(=O)n(-c3nc4ccccc4[nH]3)[nH]2)cc1	7	-1	-2	1	8.4*	28	18*	3
Cc1ccsc1/C=C1/SC(N2CC(C)OC(C)C2)=NC1=O (configuration not stated)	25	-5	-1	5	11*	25	0	1
O=c1c2ccccc2n(CC(O)CN2CCCCC2)c2ccccc12 (configuration not stated)	1	-2	0	1	9.4*	28	4	-2
CCCC(=O)Nc1nc(C)c(-c2csc(Nc3cc(OC)ccc3OC)n2)s1	3	-2	-1	-1	1	25	nt	nt
COc1cccc(C2C(C(=O)OC(C)C)=C(C)Nc3ncnn32)c1 (configuration not stated)	-3	-1	-4	-3	8.2*	4	1	1
Cc1ccc(-n2nc3c(c2NC(=O)c2ccco2)CS(=O)(=O)C3)cc1C	-5	-1	2	0	8.8*	16	4	1
CNc1cc(C)nc(N2CCOCC2)n1	-5	0	9	-1	8.7*	7	-1	1
Cc1cc(C)cc(OCC(=O)O/N=C(\N)c2ccccn2)c1	8	0	1	2	4	?	nt	nt
C/C(=N/OCc1ccc(Br)cc1)c1ccccn1	22	-1	-2	6	9.1*	18	7	8.7*
CCC(=O)Nc1cccc(NC(=O)c2cc3ccccc3o2)c1	35	-2	-4	5	8.9*	21	3	9.8*
SMILES	HSF1 inh	PG9 binder	HSP90 inh	GAA850 FXN act	SMARCA2 act	AI-2 QS modul	SMARCA2 conf	GAL4-VP16 Luc
c1ccc(-c2nc3nc4ccccc4nc3n2Cc2ccco2)cc1	8	-1	3	2	8.0*	0	7	14*
CCOC(=O)Cc1nn(Cc2ccccc2)c(=O)c2ccccc12	-3	0	-6	4	5	10	nt	nt
COc1ncnc2c1oc1ccccc12	6	0	0	6	12*	-6	13*	6.0*
O=C(NCCc1ccc(Cl)cc1)c1ccc2c(c1)OCO2	64	1	1	4	7	42	nt	nt
COC(=O)c1ccsc1NS(C)(=O)=O	nt	-1	nt	nt	-7	nt	nt	nt
COc1ccc(C(=O)Cn2c(=N)n(C)c3ccccc32)cc1	21	-2	-2	4	5	9	nt	nt
Cc1cc(Cl)c2oc(C(=O)N3CCN(c4cccc(C)n4)CC3)c(C)c2c1	38	-3	-1	1	11*	4	7	15*
CCCCN(C(=O)Cc1cccs1)c1nnc(-c2cccnc2)s1	nt	-2	-4	4	11*	nt	7.9*	5.5*
CN1CCc2c(C#N)c(N3CCOCC3)nc(NCC3CCCO3)c2C1 (configuration not stated)	-5	-4	-1	-1	12*	22	-3	0
CC(C)N(C[C@@H]1CSCCS(=O)(=O)N1)C(C)C	nt	-1	nt	nt	-3	nt	nt	nt
COc1ccc(C(=O)NC(=S)NNC(=O)c2cnccn2)cc1	7	-3	-1	-1	33*	-13	-3	1
CCCCCCCCOC(=O)c1nc(Cl)c(Cl)c(N)c1Cl	-5	-2	3	1	2	31	nt	nt
COc1cccc(CC(=O)Nc2nc(C)cs2)c1	nt	-2	-7	2	8.6*	5	4	2
COc1cc(/C=N/NC(=O)C(N)=O)ccc1OC(=O)c1cccs1	6	0	4	-1	-1	18	nt	nt
O=C(C(=O)N1CCN(S(=O)(=O)c2cccc(C(F)(F)F)c2)CC1)c1cccc(C(F)(F)F)c1	nt	0	nt	nt	-7	nt	nt	nt
COc1ccc2nc(N3C(=O)CNC3=S)sc2c1	23	-3	4	5	8.6*	46	14*	10*
O=C(Nc1nc2ccccc2s1)C1CCCO1 (configuration not stated)	17	-1	3	1	11*	45	11*	9.8*
CCOc1ccc(-c2cc(C(=O)NC3CCCCC3)[nH]n2)c(C)c1	nt	-1	nt	3	3	nt	nt	nt
COc1ccc(C2C(C(=O)N3CCOCC3)CC(=O)N2c2ccc(OC)cc2)cc1 (configuration not stated)	nt	nt	nt	nt	-1	nt	nt	nt

Screening results as filed in PubChem BioAssay.
